Values joined by “and” are separate entries in the source; they are usually repeats but may differ in a detail not shown here. Equal values may be shown once. Screen size: about 16,000 compounds; about 5,100 (32%) were called active. Roughly 25% stayed inconclusive and do not appear here. The list shows a part of the results. Unmarked numbers belong to inactive results. Calls follow the shape of the dose curve; as a rule, active = well fitted curve in the direction sought with a large enough effect; inconclusive = small, poorly fitted or top-dose-only effect, or effect the other way; inactive = no such curve, though single readings can be large or run the other way.
target: Cytochrome P450 3A4 (Homo sapiens) (UniProt P08684); assay: Cytochrome panel assay with activity outcomes; conditions: recombinant CYP, pro-luciferin dealkylation, luminescence, p450-cyp3a4; series mostly up to 57.1 µM; activity, negative = inhibition: at the top concentration
% is scaled to controls: 0 for no effect and ±100 for the full control effect.

Sequence of Cytochrome P450 3A4 (Homo sapiens) (P08684 whole entry, looked up): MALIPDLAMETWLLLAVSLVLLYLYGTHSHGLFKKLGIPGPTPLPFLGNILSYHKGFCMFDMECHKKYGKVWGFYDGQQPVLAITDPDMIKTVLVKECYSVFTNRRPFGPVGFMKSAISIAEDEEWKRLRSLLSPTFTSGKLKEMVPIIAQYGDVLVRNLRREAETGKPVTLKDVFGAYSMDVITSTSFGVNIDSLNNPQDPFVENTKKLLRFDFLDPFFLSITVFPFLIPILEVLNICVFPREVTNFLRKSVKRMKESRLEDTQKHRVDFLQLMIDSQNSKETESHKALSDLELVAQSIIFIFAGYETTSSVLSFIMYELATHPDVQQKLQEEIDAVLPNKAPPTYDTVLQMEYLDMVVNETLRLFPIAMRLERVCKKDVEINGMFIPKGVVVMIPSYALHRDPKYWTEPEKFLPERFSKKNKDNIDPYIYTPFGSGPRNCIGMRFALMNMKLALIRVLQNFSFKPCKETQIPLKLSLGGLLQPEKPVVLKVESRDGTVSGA

Structure (SMILES)	activity, negative = inhibition	AC50
Cn1ccnc1	4.6%	–
CC(C)c1nccn1Cc1ccc(Cl)cc1Cl	-9.57% [at 11.4 µM]	–
Cn1c(=O)c2[nH]cnc2n(C)c1=O	1.14% [at 25.6 µM]	–
O=C(O)[C@H]1[C@H](C(=O)O)[C@H]2CC[C@@H]1O2	-5.34%	–
CC(O)(CS(=O)(=O)c1ccccc1)C(=O)Nc1cccc(C(F)(F)F)c1 (centres undefined)	–	4.47 µM (active)
CNCCCc1ccccc1	-2%	–
Cn1cc(C(=O)C(=O)N[C@H]2CN3CCC2CC3)c2ccccc21	inactive	–
O=C(Nc1ccc(C(F)(F)F)cc1)c1cccn(Cc2ccc3c(c2)OC(F)(F)O3)c1=O	-21.3%	–
CC(=O)O/C(=C1/C[C@H]2[C@@H]3CC=C4C[C@@H](OC(C)=O)CC[C@]4(C)[C@@H]3CC[C@]2(C)C1=O)C(F)(F)F	4.88% [at 11.4 µM]	–
O=C(Cc1ccc(Cl)c(Cl)c1)N1CCCC[C@H]1CN1CCCC1	–	15.8 µM (active) and 7.94 µM (active)
O=C1c2cc([N+](=O)[O-])ccc2-c2ccc3c4ccc5c6c(ccc(c7ccc1c2c73)c64)C(=O)c1cc([N+](=O)[O-])ccc1-5	-21% [at 11.4 µM]	–
O=C(O)c1cc(N=Nc2ccc([As](=O)(O)O)cc2)ccc1O	1.38% [at 11.4 µM]	–
CC(C)[C@]1(O)[C@@H](OC(=O)c2ccc[nH]2)[C@]2(O)[C@@]3(C)C[C@@]4(O)O[C@@]5([C@H](O)[C@@H](C)CC[C@]35O)[C@]2(O)[C@]41C	-24.6% [at 11.4 µM]	–
CCCC(=O)Nc1ccc(N2CCN(CC)CC2)c(Cl)c1	-2.29%	–
CC(=NCc1ccco1)c1c(O)n(-c2ccccc2)c(=O)[nH]c1=O	11.3%	–
CC[N@+]1(C)CCC[C@@H](OC(=O)C(O)(c2ccccc2)c2ccccc2)C1	-15% [at 25.6 µM]	–
c1cc(CN2CCC3(CCNCC3)CC2)ccn1	-12.2%	–
N#C/C(=C\c1ccc(O)c(O)c1)C(=O)NCCCNC(=O)/C(C#N)=C/c1ccc(O)c(O)c1	–	2 µM (active)
C[N+]1(C)C2CC[C@H]1CC(OC(=O)[C@@H](CO)c1ccccc1)C2 (some centres undefined)	8.45% [at 11.4 µM]	–
NC[C@@H](Cc1ccccc1)P(=O)(O)O	-4.81% [at 11.4 µM]	–
O=c1oc(Cl)c(Cl)c2ccccc12	6.83%	–
Nc1ccccc1O.O.O=C(O)[C@H]1[O][Sb][O][C@H]1C(=O)O	-6.7% [at 11.4 µM]	–

Structure (SMILES)	activity, negative = inhibition	AC50
CCn1c(O)c(C(c2ccccn2)c2c(O)n(CC)c(=S)[nH]c2=O)c(=O)[nH]c1=S	inactive	–
Cn1cnc(CCN)c1	-1.69%	–
CCSc1nnc(C(N)Cc2ccccc2)o1 (centres undefined)	–	11.2 µM (active)
CC(C)(C)NC[C@H](O)c1ccccc1Cl	-11.1%	–
COc1cc2c(cc1OC)[C@@]13CCN4CC5=CCO[C@H](CC(=O)O)[C@@H]([C@H]1N2)[C@H]5C[C@H]43	-10.2% [at 11.4 µM]	–
N[C@@H](Cn1cc(I)c(=O)[nH]c1=O)C(=O)O	-21.8%	–
CN(C)CCN(C)CCc1ccc(Cl)c(Cl)c1	-44.5%	–
O=C(O)C(C(=O)O)P(=S)(S)c1ccccc1 (centres undefined)	8.13% [at 11.4 µM]	–
Cc1cccc([C@H](C)c2cnc[nH]2)c1C	–	0.158 µM (active)
CN1CCN(c2ccc([N+](=O)[O-])c(N/N=C3\CN4CCC3CC4)c2)CC1	11.8%	–
COC(=O)[C@@H]1[C@@H]2C[C@H]3c4[nH]c5cc(OC)ccc5c4CCN3C[C@@H]2C[C@H](OC(=O)/C=C\c2cc(OC)c(OC)c(OC)c2)[C@H]1OC	-25.6% [at 25.6 µM]	–
C[N+](C)(C)CCO	10%	–
COCCCNC(=S)NC1CC2CCCC(C1)N2Cc1cccs1 (centres undefined)	2.48%	–
Cc1noc(C)c1C(=O)N1CCC2(CCCN(CC(C)C)C2)CC1	-15.7%	–
COC(=O)C[C@](O)(CCCC(C)(C)O)C(=O)O[C@@H]1C(OC)=C[C@]23CCCN2CCc2cc4c(cc2[C@H]13)OCO4	–	12.6 µM (active)
CC(C)c1ccc(C(O)(C(=O)O)c2ccc(C(C)C)cc2)cc1	19.4% [at 11.4 µM]	–
NNC(=O)c1ccc(O)cc1	–	5.01 µM (active)
Cc1ccc(-c2nc3ccccc3c(=O)n2-c2ncccc2C)cc1	-6.07% [at 2.29 µM]	–
O=c1c2ccccc2c2ccccc2c(=O)n1-c1cc2c3ccccc3ccc2c2ccccc12	-20.6% [at 11.4 µM]	–
Nc1ccc(CCN2CCN(c3cccc(C(F)(F)F)c3)CC2)cc1	–	7.94 µM (active)
Cn1c[n+](C)cc1C(O)c1ccccc1 (centres undefined)	1.92% [at 2.29 µM]	–
COc1ccc(CCNc2cc(-c3ccccc3)nc3ncnn23)cc1	–	5.62 µM (active)

Structure (SMILES)	activity, negative = inhibition	AC50
CC(=O)NBr	-3.28%	–
C[C@]1(O)CC[C@H]2[C@@H]3[C@@H](O)CC4=CC(=O)CC[C@@]4(C)[C@H]3CC[C@]21C	-2.12% [at 11.4 µM]	–
C[C@]12CCC3c4ccc(OCC(=O)O)cc4CCC3C1CCC2=O (some centres undefined)	-8.48% [at 11.4 µM]	–
C[C@]12CC[C@H]3c4ccc(O)cc4CC[C@@H]3[C@H]1CC[C@@H]2OC(=O)CCc1ccccc1	-2.52% [at 11.4 µM]	–
CN(CCc1ccc(Cl)c(Cl)c1)[C@H]1CCCC[C@H]1N1CCCC1	–	12.6 µM (active)
CC(=O)O[C@H]1C[C@@H](O[C@@H]2[C@H](C)O[C@H](O[C@@H]3[C@H](C)O[C@H](O[C@@H]4CC[C@@]5(C)[C@@H](CC[C@]6(C)[C@]5(C)C[C@H](O)[C@]5(C)[C@@H](C7=CC(=O)OC7)CC[C@@]56O)C4)C[C@@H]3O)C[C@@H]2O)O[C@@H](C)[C@H]1O[C@H]1O[C@@H](CO)[C@@H](O)[C@@H](O)[C@@H]1O	inactive	–
Ic1cncc(OC[C@@H]2CCN2)c1	-28.9%	–
Cc1cc(OC(=O)CCCNC(=O)OC(C)(C)C)c2c3c(c(=O)oc2c1)CCC3	4.44% [at 2.29 µM]	–
CC(C)(C)C(=O)CP(=O)(O)O	-7.32% [at 11.4 µM]	–
c1ccc2c(N3CCNCC3)cccc2c1	-7.57%	–
CCC1(CCSC(=N)N)C(=O)NC(=O)NC1=O	-21.7% [at 11.4 µM]	–
Nc1nc(N)c(N=Nc2ccc([As](=O)(O)O)cc2)c(=O)[nH]1	8.58% [at 11.4 µM]	–
CN(C)C(=O)Oc1cccc([N+](C)(C)C)c1	inactive	–
C[C@@H]1O[C@@H](O[C@H]2C[C@@H](O)[C@@]3(CO)[C@H]4[C@H](O)C[C@]5(C)[C@@H](C6=CC(=O)OC6)CC[C@]5(O)[C@H]4CC[C@@]3(O)C2)[C@@H](O)[C@H](O)[C@H]1O	10.6% [at 11.4 µM]	–
C[C@H](Br)C(=O)c1ccc2cc(Br)c3ccccc3c2c1	-23.5% [at 11.4 µM]	–
c1ccc(N2CC3(CCNCC3)C2)cc1	-19%	–
CC(C)CN1CCC2(CC1)CCN(S(C)(=O)=O)CC2	-10.9%	–
O=C(Nc1cccc(F)c1)N1CCCC2(CCN(C(=O)Oc3ccccc3)CC2)C1	–	15.8 µM (active)
Cc1ccc(NC(=[OH+])c2cc3ccccc3cc2O)c(C)c1.Cc1ccc(NC(=[OH+])c2cc3ccccc3cc2O)c(C)c1.[Ni]	-23% [at 11.4 µM]	–
CCCC[N+]1(C)[C@@H]2CC(OC(=O)[C@@H](CO)c3ccccc3)C[C@H]1[C@H]1O[C@H]12 (some centres undefined)	-9.71%	–

Reference: PubChem BioAssay AID1851 (National Center for Advancing Translational Sciences (NCATS), 2009)
